Source: PubChem
GLD-1 TGE inh = GLD-1/TGE RNA complex disruptors, primary screen, biochemical, fluorescence polarization; purified GLD-1 + fluorescein TGE RNA; inhibition, % at 5.96 µM; AID 2280, 2010; Female germline-specific tumor suppressor gld-1 (Caenorhabditis elegans), Q17339; hit rate 0.44% among 320,000;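 active means percent inhibition above a per-plate cutoff, the plate mean of test compounds plus 3 SD, cut at about 30% in these data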
BCLXL inh = inhibitors of human Bcl-xL, primary screen, biochemical, fluorescence polarization, HTS; Bcl-2-like protein 1 (Homo sapiens), Q07817; GST-Bcl-xL / FITC-Bim BH3 peptide fluorescence polarization; inhibition, % at 10.9 µM; hit rate 0.7% among 320,000; AID 2129, 2009;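 active means inhibition above the mean of all tested compounds plus 3 SD, cutoff set per campaign, cut at about 30% in these data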;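 further: inhibitors lower millipolarization by displacing the labeled peptide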
Target sequence (Q07817 whole entry, looked up): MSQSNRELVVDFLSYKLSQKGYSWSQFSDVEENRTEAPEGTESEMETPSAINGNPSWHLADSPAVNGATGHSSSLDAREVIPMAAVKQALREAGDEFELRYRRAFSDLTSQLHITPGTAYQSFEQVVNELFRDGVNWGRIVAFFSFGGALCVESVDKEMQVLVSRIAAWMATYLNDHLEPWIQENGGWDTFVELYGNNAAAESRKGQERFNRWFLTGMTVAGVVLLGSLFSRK
Mcl1 Bid PPI = Mcl-1/Bid binding inhibitors, primary screen, biochemical, TR-FRET, 1536-well. inhibition, % at 21.7 µM. hit rate 0.97% among 220,000. AID 1021, 2008. TR-FRET Mcl-1/Bid-Dy647 peptide binding;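 active means compounds that cut the binding signal by more than half at the single screening dose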;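 further: His-tagged Mcl-1 with europium anti-His antibody binding Bid BH3 peptide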
Mcl-1 Bim block = inhibitors of Bim peptide binding to Mcl-1, primary screen, biochemical, bead-based flow cytometry, multiplex; Induced myeloid leukemia cell differentiation protein Mcl-1 (Homo sapiens), Q07820; Bim peptide-Mcl-1 binding; inhibition, % at 10 µM; hit rate 0.1% among 190,000; AID 1009, 2008; in the data active means inhibition above about 40%
Mcl1 Noxa PPI = Mcl-1/Noxa binding inhibitors, primary screen, biochemical, TR-FRET, 1536-well. AID 1022, 2008. hit rate 1.5% among 220,000. inhibition, % at 21.7 µM. TR-FRET Mcl-1/Noxa peptide binding, 2 h. Induced myeloid leukemia cell differentiation protein Mcl-1 (Homo sapiens), Q07820;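 active means compounds that cut the protein-peptide binding signal by more than 50% relative to plate controls in a single-dose test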;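 further: His-tagged Mcl-1 with rhodamine Noxa BH3 peptide and terbium anti-His antibody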
MCL1-BIM inh = inhibitors of MCL1 binding to BIM-BH3, primary screen, biochemical, fluorescence polarization; hit rate 0.68% among 320,000; Induced myeloid leukemia cell differentiation protein Mcl-1 (Homo sapiens), Q07820; inhibition, % at 10.9 µM; GST-MCL1 / FITC-Bim-BH3 fluorescence polarization;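 active means inhibition above the mean inhibition of all tested compounds plus 3 SD, set per campaign, cut at about 40% in these data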;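 further: higher means more loss of mP so more displacement of Bim peptide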
Bcl-xL conf = Bcl-xL inhibitors blocking Bim BH3 binding, confirmation, counter-screen for MCL1 inhibitor project, biochemical, fluorescence polarization. shares compounds with MCL1-BIM inh. GST-Bcl-xL / FITC-Bim BH3 peptide FP binding. inhibition, % at 10.9 µM. hit rate 54% among 1,700. AID 2166, 2009;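 active means inhibition above a cutoff equal to the mean inhibition of all tested compounds plus 3 SD, cut at about 30% in these data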
MCL1 inh confirm = inhibitors of MCL1 binding to BIM-BH3, confirmation, biochemical, fluorescence polarization, triplicate; inhibition, % at 10.9 µM; hit rate 61% among 1,700; GST-MCL1 / FITC-Bim-BH3 fluorescence polarization; shares compounds with MCL1-BIM inh;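 active means inhibition above the average of all tested compounds plus 3 SD, cut at about 40% in these data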
Large screens that a line does not name were inactive (follow-up assays come after a bar, where shown). In the library only some 2.3% were active in any assay of this set; here they are far more common.

COc1cc(OC)c(C2Nc3ccccc3NC3=C2C(=O)CC(C)(C)C3)cc1OC (stereo not drawn)	none (no result: Mcl1 Bid PPI, Mcl-1 Bim block, Mcl1 Noxa PPI)
NS(=O)(=O)c1ccc(N=Nc2c[nH]c(=O)c(O)c2)cc1	GLD-1 TGE inh 39, BCLXL inh 130, MCL1-BIM inh 163 (no result: Mcl-1 Bim block) | Bcl-xL conf 169 | MCL1 inh confirm 195
CCOC(=O)c1c(C)nc(C)c(C(=O)OCC)c1-c1ccccc1	none
Nc1ccc(N)c(C(=O)O)c1	BCLXL inh 58, Mcl1 Bid PPI 98, Mcl1 Noxa PPI 92, MCL1-BIM inh 101 (no result: Mcl-1 Bim block) | Bcl-xL conf 72 | MCL1 inh confirm 112
CC(C)(C)NC(=O)NC(=O)CN1CCCc2ccccc21	BCLXL inh 77, MCL1-BIM inh 84 | Bcl-xL conf inactive | MCL1 inh confirm inactive
O=C(COC(=O)COc1ccc2c(c1)CCC2)Nc1ccccc1C(F)(F)F	none (no result: BCLXL inh, Mcl1 Bid PPI, Mcl-1 Bim block, Mcl1 Noxa PPI, MCL1-BIM inh)
CNC(=O)COC(=O)c1ccc2c(c1)S(=O)(=O)c1ccccc1C2=O	none (no result: Mcl1 Bid PPI, Mcl-1 Bim block, Mcl1 Noxa PPI)
Nc1ccc(Nc2ccccc2)c(S(=O)(=O)O)c1	MCL1-BIM inh 42 (no result: Mcl-1 Bim block) | Bcl-xL conf 48 | MCL1 inh confirm 78
O=C(CSc1nc2ccccc2s1)Nc1cc(S(=O)(=O)N2CCOCC2)ccc1O	Mcl1 Noxa PPI 105, MCL1-BIM inh 43 | Bcl-xL conf inactive | MCL1 inh confirm 49
CCOC(=O)[C@H]1[C@H]2COc3ccc(Br)cc3[C@@H]2N2C(=O)c3c(C)cc(C)cc3NC(=O)[C@@]12C	none (no result: BCLXL inh, Mcl1 Bid PPI, Mcl-1 Bim block, Mcl1 Noxa PPI, MCL1-BIM inh)
Cc1cc(C)c(S(=O)(=O)Nc2cc(C)on2)c(C)c1	none (no result: Mcl1 Bid PPI, Mcl-1 Bim block, Mcl1 Noxa PPI)
CCCn1c(/C=C/c2cc[n+](C)cc2)nc2ccccc21	BCLXL inh 67, MCL1-BIM inh 72 (no result: Mcl1 Bid PPI, Mcl-1 Bim block, Mcl1 Noxa PPI) | Bcl-xL conf 53 | MCL1 inh confirm 56
COc1ccc(CNC(=O)C(C#N)c2nc3ccccc3nc2N2CCCC2)cc1 (stereo not drawn)	BCLXL inh 46, MCL1-BIM inh 54 | Bcl-xL conf 63 | MCL1 inh confirm 75
C=CCNC(=O)C(C#N)c1nc2ccccc2nc1N1CCCCCC1 (stereo not drawn)	GLD-1 TGE inh 57, BCLXL inh 74, MCL1-BIM inh 71 | Bcl-xL conf 32 | MCL1 inh confirm inactive
O=C(CCN1C(=O)/C(=C\C=C\c2ccccc2)SC1=S)Nc1ccc(C(=O)O)cc1	none (no result: Mcl1 Bid PPI, Mcl-1 Bim block, Mcl1 Noxa PPI)
O=C(Nc1ccc(Br)c2ccccc12)c1ccc2ccccc2c1O	none (no result: Mcl-1 Bim block)
CC1(C)Cc2c(c(-c3ccco3)[nH]c(=O)c2C#N)CS1	GLD-1 TGE inh 94, BCLXL inh 110, MCL1-BIM inh 148 | Bcl-xL conf 94 | MCL1 inh confirm 125
Cc1cc(C)c(OCC(=O)OCC(=O)NCCC2=CCCCC2)c(C)c1	none (no result: Mcl1 Bid PPI, Mcl-1 Bim block, Mcl1 Noxa PPI)
O=C1c2cccc3c(O)ccc(c23)C(=O)N1c1ccc(Cl)cc1	GLD-1 TGE inh active, BCLXL inh active, MCL1-BIM inh active (no result: Mcl1 Bid PPI, Mcl-1 Bim block, Mcl1 Noxa PPI) | Bcl-xL conf active | MCL1 inh confirm active
O=C(COC(=O)/C=C/c1ccc(Br)o1)Nc1ccc2[nH]c(=O)[nH]c2c1	MCL1-BIM inh 68 (no result: Mcl1 Bid PPI, Mcl-1 Bim block, Mcl1 Noxa PPI) | Bcl-xL conf inactive | MCL1 inh confirm 63
Nc1nnnn1/N=C/c1cc(Cl)cc(Cl)c1O	GLD-1 TGE inh 78, BCLXL inh 109, MCL1-BIM inh 133 (no result: Mcl1 Bid PPI, Mcl-1 Bim block, Mcl1 Noxa PPI) | Bcl-xL conf 134 | MCL1 inh confirm 148
